Screening results deposited in PubChem BioAssay by Center for Chemical Genomics, University of Michigan.
Dicer processing = human Dicer pre-microRNA cleavage inhibition | 6% of 47,000 active | Q9UPY3 | z-score at 25 µM | cat-ELCCA pre-miR-21 Dicer processing, chemiluminescence; stronger effect = higher value; in the data active = z-score above about 3, passing the limit was not always enough;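 note: plate controls were vehicle for no effect and no enzyme for full effect; higher signal means more uncleaved substrate so more Dicer inhibition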
Numbers without * were called inactive. This is one part of a sample in which hits are shown more often than they occur.

SMILES | Dicer processing
COc1ccc(N2C(=O)C3ON(c4ccccc4)C(c4ccccc4O)C3(C)C2=O)cc1 (configuration not stated) | 4*
COc1ccc(-c2nc3n(n2)C(=O)CC(c2cccc4ccccc24)S3)cc1 (configuration not stated) | 4.2*
CCCCCCCCNC(C)C(O)c1ccc(SC(C)C)cc1 (configuration not stated) | 33
COc1ccc(C2SCCN2S(=O)(=O)c2ccc(Br)cc2)cc1 (configuration not stated) | 3.7*
Cc1ccc(/C(O)=C/C(=O)C(=O)NNC(=O)c2ccccc2Nc2ccccc2)c(C)c1 | 3.5
O=C(NC(=S)N1CCCCC1)c1ccccc1 | 1.4
CCCCc1c(O)nc(SCCN(CC)CC)n(-c2ccccc2)c1=O | 3.3*
CN(C)c1c(F)cc(/C(N)=N/O)cc1F | 0.46
CC(C)CNc1nc(Oc2ccc(=O)n(C)n2)nc(N2CCOCC2)n1 | 1.6
Cc1ccc(S(=O)(=O)Oc2c(Cl)cc(C(C)(C)C)cc2Br)cc1 | -1.1
O=C1CC2Sc3ccccc3N=C2N1Cc1ccccn1 (configuration not stated) | 0.14
COc1ccc(OC)c(NC(=O)c2sc3ccccc3c2Cl)c1 | 2.3
CCOC(=O)c1c(NC(=O)COc2cccc(Br)c2)sc2c1CCC2 | -1.1
COc1ccc(-c2cnc3cc(-c4ccc(C(C)(C)C)cc4)nn3c2N)cc1OC | -1.1
Cc1nn2c(=O)c(NC(=O)c3ccc(Cl)cc3)cnc2s1 | -0.21
Cc1cc(NS(=O)(=O)c2ccc(NS(=O)(=O)c3cc(C)c(Cl)cc3Cl)cc2)no1 | -0.3
Cc1cc(C)c(Nc2nc(-c3ccc([N+](=O)[O-])cc3)cs2)c(C)c1 | 2.9
CC(C)(CO)NC(=S)Nc1cccc(F)c1 | -0.02
Cc1ccc(-c2noc(Cc3ccccc3)n2)cc1 | 1.9
COc1ccc(-c2nc(=S)c3c(n2CCCN(C)C)CC(C)(C)OC3)cc1 | 3.1*
COCCCn1c(=S)[nH]c2cc(Cl)ccc2c1=O | -10
O=C1CC(Cc2ccc(Cl)cc2)C(=O)N1Cc1ccccc1 (configuration not stated) | 3.3*
CC1=CC(C)(C)Nc2ccc(OC(=O)COc3ccccc3)cc21 | -3.4
Cn1c(SCC(=O)O)nc2cc(C(F)(F)F)cnc21 | -0.4
Cc1ccc(-c2nnc3c4ccccc4c(C)nn23)cc1S(=O)(=O)NC(C)C | -0.13
SMILES | Dicer processing
CCOCCOC(=O)C1=C(C)NC2=C(C(=O)CCC2)C1c1cccc(F)c1 (configuration not stated) | -0.59
O=C(O)c1cnn2c1NC(c1ccc(Br)cc1)CC2C(F)(F)F (configuration not stated) | 2.6
Cn1c(SCc2nc(-c3ccccc3)no2)nnc1-c1ccco1 | 0.3
Cc1ccc(OC2=NS(=O)(=O)c3ccccc32)cc1 | 0.25
Cn1c(-c2ccc3c(c2)OCO3)cn2cc(-c3ccc(Br)cc3)nc12 | -0.63
O=C1CC(Nc2ccccc2)C=C1Nc1ccccc1 (configuration not stated) | -0.09
CCN(c1ccccc1)C1SC(=O)NC1=O (configuration not stated) | 2.1
Cn1c(=O)c2c(nc(NCCCn3ccnc3)n2Cc2ccc(F)cc2)n(C)c1=O | 3.5*
O=C(O)CC(C(=O)O)c1c[nH]c2ccccc12 (configuration not stated) | 0.21
O=C(COC(=O)c1ccccc1Cl)c1ccc(Br)cc1 | -0.43
NC(=O)C1CCN(C(=O)Nc2cc3ccccc3s2)CC1 | -3.1
CSC1=NC(C)(C)CCC12C=CC(=O)C=C2 | 3.2*
NC(=O)CSc1nnc2ccccn12 | 0.34
Clc1ccc(-c2cc3ccccc3[nH]2)cc1 | 9.6
Fc1ccc(-c2cc(-c3nc4c5c(ncn4n3)CCC5)[nH]n2)cc1 | 0.58
S=C(Nc1ccc(Cl)cc1)Nc1ccc(Cl)cc1 | 1.8
Cc1cc2ncc(-c3ccnc(SCc4cccc(Cl)c4)n3)c(C)n2n1 | 0.37
CCCN1C(=O)C2(/C(=C(/O)c3ccc(C)cc3)C(=O)C(=O)N2CCCOC)c2ccccc21 (configuration not stated) | 1.2
CCOc1ccc(C2C(C(=O)OC)=C(C)NC3=C2C(=O)CC(C)(C)C3)cc1OC (configuration not stated) | -0.75
CN(C)CCCN1C(=O)C(=O)/C(=C(\O)c2ccc(F)cc2)C12C(=O)N(C)c1ccccc12 (configuration not stated) | 2.5
Cc1cc2n(n1)C(c1cccc(O)c1O)Nc1ccccc1-2 (configuration not stated) | 21*
CCSc1nc2ccccc2n1CC(N)=O | 6.7*
CCOC(=O)c1c(N)oc2c(-c3ccc(C)cc3)c3c(C(=O)OCC)c(N)oc3cc12 | -1.6
Cc1nc(Cc2c(Cl)cccc2Cl)sc1C(=O)NN | 0.34
O=C(c1ccncc1)N(c1ccc2oc(=O)sc2c1)S(=O)(=O)c1ccc(F)cc1 | 3.2*
SMILES | Dicer processing
Cc1ccc(OCCSc2nc3ccccc3n2CCO)cc1 | -0.89
COc1ccc([N+](=O)[O-])c(N2CCOCC2)c1C#N | -1.9
COc1ccc(NC(=S)N2N=C3c4ccccc4CCC3C2c2ccc(F)cc2)cc1 (configuration not stated) | 0.71
NC(=O)c1c(NC(=O)c2csc3c2CCCC3)sc2c1CCCC2 | 0.3
O=C(/C=C/N1CCOCC1)c1csc(-c2ccc(C(F)(F)F)cc2)n1 | -1
NC(=O)CSc1nc2ccccc2n1CCO | 12
Oc1ccccc1C=Nc1ccc(Cl)cn1 | 0.53
O=S(=O)(Nc1ccc2c(c1)OCCO2)c1ccc(-c2ccccn2)s1 | -0.04
Cc1nc2ccccc2n1C1CC(=O)N(c2ccc(F)cc2)C1=O (configuration not stated) | 0.57
Cc1nc2c(s1)c(C)nn2-c1ccccc1 | 0.81
